Tests used:
Test in all cases: DAPPL (digital affinity profiling via proximity ligation, sequencing); 10 mM Tris-HCl pH 7.5, 50 mM NaCl, 1 mM DTT, 4% glycerol, room temperature, 30 min; GST-TFs on glutathione beads, 16-mer random dsDNA library, 0.1% formaldehyde crosslink after washing; high values mean tight binding
FEV = target: T1, FEV (Homo sapiens, UniProt Q99581 1-238); conditions: protein: recombinant; tags: N-terminal GST; dsDNA, one strand shown
T1 sequence: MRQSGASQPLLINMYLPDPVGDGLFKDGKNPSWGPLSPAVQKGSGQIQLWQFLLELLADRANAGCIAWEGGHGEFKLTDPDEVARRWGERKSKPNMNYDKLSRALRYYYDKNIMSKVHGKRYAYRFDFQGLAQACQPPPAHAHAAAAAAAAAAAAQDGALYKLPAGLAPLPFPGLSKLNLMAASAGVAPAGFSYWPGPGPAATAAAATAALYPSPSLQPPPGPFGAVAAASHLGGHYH
In short: (§1)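 GST fusions of human transcription factors were expressed in yeast and captured with glutathione beads. Once given DNA barcodes and pooled alongside a tag-only sample, they were incubated for 30 min at room temperature with 200 nmole of a random double-stranded 16-mer DNA library in Tris/NaCl/DTT/glycerol buffer, then washed, crosslinked (0.1% formaldehyde), proximity-ligated, PCR-amplified and sequenced on an Illumina NextSeq500. The binding signal of each hexamer is its read frequency for a factor divided by its frequency for the tag-only sample.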

ETV5 = ETV5 (Homo sapiens, UniProt P41161 1-510); conditions: protein: recombinant; tags: N-terminal GST; dsDNA, one strand shown
Chain of ETV5 (P41161 whole entry): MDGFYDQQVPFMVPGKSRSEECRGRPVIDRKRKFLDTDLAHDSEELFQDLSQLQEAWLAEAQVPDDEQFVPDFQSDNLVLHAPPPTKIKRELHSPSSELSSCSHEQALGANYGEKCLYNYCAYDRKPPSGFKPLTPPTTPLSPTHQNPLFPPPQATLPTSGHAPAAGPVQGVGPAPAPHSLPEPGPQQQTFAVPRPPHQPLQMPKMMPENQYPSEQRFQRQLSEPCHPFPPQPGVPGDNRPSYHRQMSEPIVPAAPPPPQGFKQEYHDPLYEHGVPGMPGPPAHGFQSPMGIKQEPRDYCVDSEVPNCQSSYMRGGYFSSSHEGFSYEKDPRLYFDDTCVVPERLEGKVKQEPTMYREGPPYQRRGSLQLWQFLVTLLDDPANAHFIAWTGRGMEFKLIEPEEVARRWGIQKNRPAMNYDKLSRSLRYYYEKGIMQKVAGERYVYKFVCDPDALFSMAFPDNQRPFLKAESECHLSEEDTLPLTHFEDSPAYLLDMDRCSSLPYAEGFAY
In short: as §1

HSF1 = HSF1 (Homo sapiens, UniProt Q00613 1-529); conditions: protein: recombinant; tags: N-terminal GST; chain copies: 3; dsDNA, one strand shown
Chain of HSF1 (Q00613 whole entry): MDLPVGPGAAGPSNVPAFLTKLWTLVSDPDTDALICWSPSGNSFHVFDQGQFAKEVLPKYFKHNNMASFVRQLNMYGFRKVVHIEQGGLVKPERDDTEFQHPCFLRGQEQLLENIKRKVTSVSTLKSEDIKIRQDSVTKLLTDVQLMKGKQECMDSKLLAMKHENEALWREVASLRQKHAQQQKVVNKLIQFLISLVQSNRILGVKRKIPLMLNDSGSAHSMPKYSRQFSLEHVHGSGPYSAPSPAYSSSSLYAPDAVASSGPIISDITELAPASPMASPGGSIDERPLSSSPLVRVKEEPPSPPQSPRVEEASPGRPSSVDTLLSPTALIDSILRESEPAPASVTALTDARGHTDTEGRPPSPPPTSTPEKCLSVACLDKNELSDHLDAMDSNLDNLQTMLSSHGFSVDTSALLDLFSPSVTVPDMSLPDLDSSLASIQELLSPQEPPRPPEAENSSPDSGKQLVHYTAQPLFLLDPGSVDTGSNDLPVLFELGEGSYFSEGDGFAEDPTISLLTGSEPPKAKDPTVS
In short: as §1

SPIC = target: T2, SPIC (Homo sapiens, UniProt Q8N5J4 1-248); conditions: protein: recombinant; tags: N-terminal GST; dsDNA, one strand shown
T2 sequence: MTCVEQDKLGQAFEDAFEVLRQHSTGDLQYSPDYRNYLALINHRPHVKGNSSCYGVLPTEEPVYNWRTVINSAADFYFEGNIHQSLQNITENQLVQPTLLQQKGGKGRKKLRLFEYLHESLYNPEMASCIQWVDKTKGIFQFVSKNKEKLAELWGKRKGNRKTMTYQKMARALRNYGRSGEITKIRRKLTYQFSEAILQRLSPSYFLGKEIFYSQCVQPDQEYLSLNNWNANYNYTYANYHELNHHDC
In short: as §1

ELF4 = ELF4 (Homo sapiens, UniProt Q99607 1-663); conditions: protein: recombinant; tags: N-terminal GST; dsDNA, one strand shown
Chain of ELF4 (Q99607 whole entry): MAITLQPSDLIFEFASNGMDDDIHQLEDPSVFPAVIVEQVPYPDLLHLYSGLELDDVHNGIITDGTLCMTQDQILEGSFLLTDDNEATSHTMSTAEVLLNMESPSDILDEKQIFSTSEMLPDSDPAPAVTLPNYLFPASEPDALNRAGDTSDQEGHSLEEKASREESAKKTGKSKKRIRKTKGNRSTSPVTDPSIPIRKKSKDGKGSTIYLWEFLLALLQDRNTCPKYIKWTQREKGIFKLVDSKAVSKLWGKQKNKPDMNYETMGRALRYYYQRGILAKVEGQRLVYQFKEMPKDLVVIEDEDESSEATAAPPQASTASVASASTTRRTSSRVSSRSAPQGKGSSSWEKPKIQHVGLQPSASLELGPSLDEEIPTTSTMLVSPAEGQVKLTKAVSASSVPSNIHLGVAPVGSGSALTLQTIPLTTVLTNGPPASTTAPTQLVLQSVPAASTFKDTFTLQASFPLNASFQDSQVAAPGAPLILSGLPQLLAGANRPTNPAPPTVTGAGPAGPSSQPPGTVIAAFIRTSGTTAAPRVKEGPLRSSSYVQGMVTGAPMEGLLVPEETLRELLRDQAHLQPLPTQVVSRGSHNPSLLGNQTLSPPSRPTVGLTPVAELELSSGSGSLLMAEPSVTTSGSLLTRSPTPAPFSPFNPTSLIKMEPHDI
In short: as §1

ELK4 = target: T3, ELK4 (Homo sapiens, UniProt P28324-2 1-405); conditions: protein: recombinant; tags: N-terminal GST; dsDNA, one strand shown
T3 sequence: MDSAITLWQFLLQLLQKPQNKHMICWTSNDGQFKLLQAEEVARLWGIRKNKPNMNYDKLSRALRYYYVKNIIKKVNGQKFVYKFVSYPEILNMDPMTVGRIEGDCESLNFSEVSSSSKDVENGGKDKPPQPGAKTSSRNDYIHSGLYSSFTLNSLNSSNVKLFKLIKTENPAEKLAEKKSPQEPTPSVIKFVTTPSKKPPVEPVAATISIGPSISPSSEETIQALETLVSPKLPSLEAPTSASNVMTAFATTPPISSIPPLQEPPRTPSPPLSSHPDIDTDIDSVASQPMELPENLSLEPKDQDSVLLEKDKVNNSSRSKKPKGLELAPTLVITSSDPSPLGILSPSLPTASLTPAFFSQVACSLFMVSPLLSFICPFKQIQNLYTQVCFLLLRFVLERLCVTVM
In short: as §1

ETV2 = target: T4, ETV2 (Homo sapiens, UniProt O00321 1-342); conditions: protein: recombinant; tags: N-terminal GST; dsDNA, one strand shown
T4 sequence: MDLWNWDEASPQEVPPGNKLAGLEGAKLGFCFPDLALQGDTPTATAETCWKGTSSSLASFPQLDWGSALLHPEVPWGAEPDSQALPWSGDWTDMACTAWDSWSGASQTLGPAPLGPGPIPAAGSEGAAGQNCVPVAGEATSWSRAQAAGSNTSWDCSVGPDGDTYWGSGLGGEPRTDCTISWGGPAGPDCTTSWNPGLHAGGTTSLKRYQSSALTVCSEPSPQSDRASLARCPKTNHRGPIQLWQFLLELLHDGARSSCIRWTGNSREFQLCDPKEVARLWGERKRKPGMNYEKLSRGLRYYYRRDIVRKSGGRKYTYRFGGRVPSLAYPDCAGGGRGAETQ
In short: as §1

ELF3 = target: T5, ELF3 (Homo sapiens, UniProt P78545 1-371); conditions: protein: recombinant; tags: N-terminal GST; dsDNA, one strand shown
T5 sequence: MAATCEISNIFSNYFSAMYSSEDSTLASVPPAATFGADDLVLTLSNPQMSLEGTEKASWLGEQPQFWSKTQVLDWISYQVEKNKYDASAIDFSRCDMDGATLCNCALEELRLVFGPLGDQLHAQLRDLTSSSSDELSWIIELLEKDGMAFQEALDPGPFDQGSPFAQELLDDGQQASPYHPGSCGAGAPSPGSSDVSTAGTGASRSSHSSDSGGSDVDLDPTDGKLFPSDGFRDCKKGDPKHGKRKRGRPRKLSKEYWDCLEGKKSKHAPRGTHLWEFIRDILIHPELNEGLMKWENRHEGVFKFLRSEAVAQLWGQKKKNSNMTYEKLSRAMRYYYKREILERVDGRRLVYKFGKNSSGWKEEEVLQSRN
In short: as §1

CRX = CRX (Homo sapiens, UniProt O43186 1-299); conditions: protein: recombinant; tags: N-terminal GST; dsDNA, one strand shown
Chain of CRX (O43186 whole entry): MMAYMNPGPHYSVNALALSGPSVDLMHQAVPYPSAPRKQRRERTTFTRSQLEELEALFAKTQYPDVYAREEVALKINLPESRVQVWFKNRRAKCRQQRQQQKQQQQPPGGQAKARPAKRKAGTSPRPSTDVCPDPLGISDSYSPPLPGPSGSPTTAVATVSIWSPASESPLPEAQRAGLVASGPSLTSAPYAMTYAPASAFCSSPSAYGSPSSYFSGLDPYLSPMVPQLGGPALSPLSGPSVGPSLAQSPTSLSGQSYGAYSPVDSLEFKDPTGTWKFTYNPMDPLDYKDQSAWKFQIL
In short: as §1

ETV1 = ETV1 (Homo sapiens, UniProt P50549 1-477); conditions: protein: recombinant; tags: N-terminal GST; dsDNA, one strand shown
Chain of ETV1 (P50549 whole entry): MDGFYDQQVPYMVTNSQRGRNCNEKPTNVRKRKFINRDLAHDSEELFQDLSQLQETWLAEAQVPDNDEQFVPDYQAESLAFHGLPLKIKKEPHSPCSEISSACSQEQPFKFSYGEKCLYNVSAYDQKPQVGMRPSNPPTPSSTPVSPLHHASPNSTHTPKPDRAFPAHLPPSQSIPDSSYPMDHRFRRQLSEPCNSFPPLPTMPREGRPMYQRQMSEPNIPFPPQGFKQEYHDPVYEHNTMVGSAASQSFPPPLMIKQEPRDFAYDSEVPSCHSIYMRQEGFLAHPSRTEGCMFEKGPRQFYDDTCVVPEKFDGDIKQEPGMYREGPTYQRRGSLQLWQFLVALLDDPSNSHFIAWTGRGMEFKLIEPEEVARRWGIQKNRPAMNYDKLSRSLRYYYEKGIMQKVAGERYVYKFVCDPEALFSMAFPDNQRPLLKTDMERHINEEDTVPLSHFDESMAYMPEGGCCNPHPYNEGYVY
In short: as §1

ERF = target: T6, ERF (Homo sapiens, UniProt P50548 1-548); conditions: protein: recombinant; tags: N-terminal GST; dsDNA, one strand shown
T6 sequence: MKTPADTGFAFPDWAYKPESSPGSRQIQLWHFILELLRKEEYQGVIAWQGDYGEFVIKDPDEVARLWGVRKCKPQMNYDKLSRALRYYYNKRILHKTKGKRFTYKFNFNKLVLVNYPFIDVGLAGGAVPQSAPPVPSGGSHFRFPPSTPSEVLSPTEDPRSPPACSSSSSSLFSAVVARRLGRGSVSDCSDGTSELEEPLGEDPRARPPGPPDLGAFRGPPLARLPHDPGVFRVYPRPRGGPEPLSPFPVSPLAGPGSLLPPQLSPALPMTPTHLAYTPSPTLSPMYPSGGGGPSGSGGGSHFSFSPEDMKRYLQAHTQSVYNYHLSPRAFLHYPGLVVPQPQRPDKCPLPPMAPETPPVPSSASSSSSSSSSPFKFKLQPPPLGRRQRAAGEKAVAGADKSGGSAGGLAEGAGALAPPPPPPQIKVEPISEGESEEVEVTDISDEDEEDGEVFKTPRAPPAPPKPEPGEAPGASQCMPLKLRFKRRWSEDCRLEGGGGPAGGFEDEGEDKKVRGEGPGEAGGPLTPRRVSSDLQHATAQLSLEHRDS
In short: as §1

ETV3L = target: T7, ETV3L (Homo sapiens, UniProt Q6ZN32 1-361); conditions: protein: recombinant; tags: N-terminal GST; dsDNA, one strand shown
T7 sequence: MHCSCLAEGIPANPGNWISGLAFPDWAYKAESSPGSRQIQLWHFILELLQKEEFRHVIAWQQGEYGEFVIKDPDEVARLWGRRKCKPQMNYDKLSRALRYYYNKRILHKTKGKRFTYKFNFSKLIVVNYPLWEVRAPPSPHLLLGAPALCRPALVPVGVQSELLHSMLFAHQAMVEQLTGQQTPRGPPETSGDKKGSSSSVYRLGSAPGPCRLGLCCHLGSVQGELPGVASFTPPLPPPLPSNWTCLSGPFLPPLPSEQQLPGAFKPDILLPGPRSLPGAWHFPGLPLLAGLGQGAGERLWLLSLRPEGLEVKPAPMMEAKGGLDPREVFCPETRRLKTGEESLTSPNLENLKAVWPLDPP
In short: as §1

ETS2 = target: T8, ETS2 (Homo sapiens, UniProt P15036 1-469); conditions: protein: recombinant; tags: N-terminal GST; dsDNA, one strand shown
T8 sequence: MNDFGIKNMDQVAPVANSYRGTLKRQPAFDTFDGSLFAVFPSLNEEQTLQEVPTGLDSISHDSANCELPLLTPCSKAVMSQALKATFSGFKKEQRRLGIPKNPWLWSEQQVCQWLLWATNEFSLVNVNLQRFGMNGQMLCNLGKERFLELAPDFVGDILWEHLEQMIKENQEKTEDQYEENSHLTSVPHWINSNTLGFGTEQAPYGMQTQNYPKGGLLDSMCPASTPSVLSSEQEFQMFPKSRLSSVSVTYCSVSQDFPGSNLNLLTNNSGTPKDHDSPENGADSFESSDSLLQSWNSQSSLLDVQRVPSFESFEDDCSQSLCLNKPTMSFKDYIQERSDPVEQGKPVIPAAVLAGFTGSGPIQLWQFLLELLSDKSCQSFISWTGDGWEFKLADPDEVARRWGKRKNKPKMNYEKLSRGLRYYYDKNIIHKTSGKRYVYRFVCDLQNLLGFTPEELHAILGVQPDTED
In short: as §1

SPDEF = target: T9, SPDEF (Homo sapiens, UniProt O95238 1-335); conditions: protein: recombinant; tags: N-terminal GST; dsDNA, one strand shown
T9 sequence: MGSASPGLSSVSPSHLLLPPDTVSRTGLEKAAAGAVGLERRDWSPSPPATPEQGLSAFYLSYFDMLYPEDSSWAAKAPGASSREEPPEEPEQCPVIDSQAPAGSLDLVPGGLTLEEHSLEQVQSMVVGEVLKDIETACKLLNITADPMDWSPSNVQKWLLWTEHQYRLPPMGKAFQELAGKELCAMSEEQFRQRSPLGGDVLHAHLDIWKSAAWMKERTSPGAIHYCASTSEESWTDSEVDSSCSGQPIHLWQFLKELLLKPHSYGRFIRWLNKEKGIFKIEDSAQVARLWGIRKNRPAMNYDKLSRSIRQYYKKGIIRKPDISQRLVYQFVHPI
In short: as §1

ETV7 = target: T10, ETV7 (Homo sapiens, UniProt Q9Y603 1-341); conditions: protein: recombinant; tags: N-terminal GST; dsDNA, one strand shown
T10 sequence: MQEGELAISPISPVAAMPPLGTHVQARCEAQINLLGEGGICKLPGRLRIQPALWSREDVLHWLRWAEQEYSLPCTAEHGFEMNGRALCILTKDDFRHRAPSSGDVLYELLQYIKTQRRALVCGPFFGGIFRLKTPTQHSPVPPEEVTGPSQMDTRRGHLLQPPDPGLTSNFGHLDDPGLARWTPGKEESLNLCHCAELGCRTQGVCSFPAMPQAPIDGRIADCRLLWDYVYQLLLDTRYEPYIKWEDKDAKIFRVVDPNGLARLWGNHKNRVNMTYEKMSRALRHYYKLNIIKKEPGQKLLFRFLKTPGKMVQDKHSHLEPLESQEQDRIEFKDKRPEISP
In short: as §1

ELF5 = target: T11, ELF5 (Homo sapiens, UniProt Q9UKW6-2 1-255); conditions: protein: recombinant; tags: N-terminal GST; dsDNA, one strand shown
T11 sequence: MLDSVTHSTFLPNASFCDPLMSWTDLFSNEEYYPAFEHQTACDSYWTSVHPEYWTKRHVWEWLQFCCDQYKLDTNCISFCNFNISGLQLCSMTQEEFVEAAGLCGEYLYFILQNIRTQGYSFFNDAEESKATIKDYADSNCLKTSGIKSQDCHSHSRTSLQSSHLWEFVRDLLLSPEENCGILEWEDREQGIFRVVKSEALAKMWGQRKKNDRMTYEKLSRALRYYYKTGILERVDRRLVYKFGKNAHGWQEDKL
In short: as §1

ETV3 = target: T12, ETV3 (Homo sapiens, UniProt P41162-2 1-143); conditions: protein: recombinant; tags: N-terminal GST; dsDNA, one strand shown
T12 sequence: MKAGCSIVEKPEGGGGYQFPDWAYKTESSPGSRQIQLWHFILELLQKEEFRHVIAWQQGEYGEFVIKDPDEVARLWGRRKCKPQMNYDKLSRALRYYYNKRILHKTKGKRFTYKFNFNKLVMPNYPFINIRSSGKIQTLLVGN
In short: as §1

ETV6 = ETV6 (Homo sapiens, UniProt P41212 1-452); conditions: protein: recombinant; tags: N-terminal GST; dsDNA, one strand shown
Chain of ETV6 (P41212 whole entry): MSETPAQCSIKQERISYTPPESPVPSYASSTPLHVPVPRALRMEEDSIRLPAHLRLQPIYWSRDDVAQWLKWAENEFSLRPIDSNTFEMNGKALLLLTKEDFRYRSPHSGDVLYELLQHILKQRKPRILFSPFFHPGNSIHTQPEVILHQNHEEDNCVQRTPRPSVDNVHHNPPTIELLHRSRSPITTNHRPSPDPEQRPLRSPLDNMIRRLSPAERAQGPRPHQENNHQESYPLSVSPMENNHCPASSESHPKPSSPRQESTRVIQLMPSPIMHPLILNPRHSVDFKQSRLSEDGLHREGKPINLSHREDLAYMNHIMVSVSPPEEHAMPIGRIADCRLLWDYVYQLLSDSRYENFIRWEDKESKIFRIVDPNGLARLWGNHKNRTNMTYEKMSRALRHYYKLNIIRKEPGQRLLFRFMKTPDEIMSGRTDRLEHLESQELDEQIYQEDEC
In short: as §1

Sequence	binding signal (FEV)	binding signal (ETV5)	binding signal (HSF1)	binding signal (SPIC)	binding signal (ELF4)	binding signal (ELK4)	binding signal (ETV2)	binding signal (ELF3)	binding signal (CRX)	binding signal (ETV1)	binding signal (ERF)	binding signal (ETV3L)	binding signal (ETS2)	binding signal (SPDEF)	binding signal (ETV7)	binding signal (ELF5)	binding signal (ETV3)	binding signal (ETV6)
CCTTGG	1.17 fold enrichment (6-mer frequency, TF over GST control)	1.21 fold enrichment (6-mer frequency, TF over GST control)	1.1 fold enrichment (6-mer frequency, TF over GST control)	1.23 fold enrichment (6-mer frequency, TF over GST control)	1.27 fold enrichment (6-mer frequency, TF over GST control)	1.37 fold enrichment (6-mer frequency, TF over GST control)	1.28 fold enrichment (6-mer frequency, TF over GST control)	1.22 fold enrichment (6-mer frequency, TF over GST control)	1.09 fold enrichment (6-mer frequency, TF over GST control)	1.35 fold enrichment (6-mer frequency, TF over GST control)	1.23 fold enrichment (6-mer frequency, TF over GST control)	1.3 fold enrichment (6-mer frequency, TF over GST control)	1.25 fold enrichment (6-mer frequency, TF over GST control)	1.25 fold enrichment (6-mer frequency, TF over GST control)	1.22 fold enrichment (6-mer frequency, TF over GST control)	1.26 fold enrichment (6-mer frequency, TF over GST control)	1.12 fold enrichment (6-mer frequency, TF over GST control)	1.24 fold enrichment (6-mer frequency, TF over GST control)
TATTTG	1.39 fold enrichment (6-mer frequency, TF over GST control)	1.47 fold enrichment (6-mer frequency, TF over GST control)	1.43 fold enrichment (6-mer frequency, TF over GST control)	1.25 fold enrichment (6-mer frequency, TF over GST control)	1.3 fold enrichment (6-mer frequency, TF over GST control)	1.26 fold enrichment (6-mer frequency, TF over GST control)	1.27 fold enrichment (6-mer frequency, TF over GST control)	1.45 fold enrichment (6-mer frequency, TF over GST control)	1.71 fold enrichment (6-mer frequency, TF over GST control)	1.4 fold enrichment (6-mer frequency, TF over GST control)	1.34 fold enrichment (6-mer frequency, TF over GST control)	1.47 fold enrichment (6-mer frequency, TF over GST control)	1.41 fold enrichment (6-mer frequency, TF over GST control)	1.32 fold enrichment (6-mer frequency, TF over GST control)	1.52 fold enrichment (6-mer frequency, TF over GST control)	1.4 fold enrichment (6-mer frequency, TF over GST control)	1.47 fold enrichment (6-mer frequency, TF over GST control)	1.45 fold enrichment (6-mer frequency, TF over GST control)

— paper PMC7862700, “An all-to-all approach to the identification of sequence-specific readers for epigenetic DNA modifications on cytosine”
